Measurements: PubChem BioAssay AID1159580 (chemical genetic matrix, 2015)
Several values for one entry are separate records, joined by “and”; a condition that tells them apart may be missing. Identical values can stand only once. About 2,000 (36%) of roughly 5,500 compounds were called active. Roughly 18% stayed inconclusive and do not appear here. Rule as the data show it: active = normalized growth mostly below about 0.91 (no sharp cut-off); inconclusive = no clear call, values can overlap the other calls; inactive = mostly above about 0.92. The list shows a part of the results.

Experiment: chemical genetic growth profiling, strain panel (AID 1159580);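 also: tested at 20 µM; growth read once vehicle control cultures reached saturation at 30 °C; 1 = growth at the plate median or of vehicle wells; lower values mean less growth of the strain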
Conditions: S. cerevisiae deletion strains, growth OD

Measured: normalized growth

COc1c2ccccc2nc2occc12
active: locus YBR009C, strain hhf1, stronger effect = lower value 0.867 | locus YCL016C, strain dcc1, stronger effect = lower value 0.9 | locus YCL069W, strain vba3, stronger effect = lower value 0.882 | locus YDL192W, strain arf1, stronger effect = lower value 0.89 | locus YDR101C, strain arx1, stronger effect = lower value 0.876 | locus YDR195W, strain ref2 1.32 [resistant] | locus YDR502C, strain sam2, stronger effect = lower value 0.918 | locus YER015W, strain faa2, stronger effect = lower value 0.923 | locus YER155C, strain BEM2 (second series), stronger effect = lower value 0.648 | locus YGL086W, strain mad1, stronger effect = lower value 0.907 | locus YGL240W, strain doc1, stronger effect = lower value 0.791 | locus YGR135W, strain pre9, stronger effect = lower value 0.888 | locus YGR252W, strain gcn5, stronger effect = lower value 0.728 | locus YHR142W, strain chs7, stronger effect = lower value 0.842 | locus YHR200W, strain rpn10, stronger effect = lower value 0.882 | locus YJL164C, strain tpk1, stronger effect = lower value 0.907 | locus YJL166W, strain qcr8, stronger effect = lower value 0.901 | locus YKR001C, strain vps1, stronger effect = lower value 0.766 | locus YLL001W, strain dnm1, stronger effect = lower value 0.872 | locus YLR320W, strain mms22, stronger effect = lower value 0.871 | locus YLR330W, strain CHS5, stronger effect = lower value 0.917 | locus YLR371W, strain rom2, stronger effect = lower value 0.81 | locus YLR418C, strain cdc73, stronger effect = lower value 0.744 | locus YML032C, strain rad52, stronger effect = lower value 0.786 | locus YMR058W, strain fet3, stronger effect = lower value 0.894 | locus YNL071W, strain lat1, stronger effect = lower value 0.914 | locus YNL248C, strain rpa49, stronger effect = lower value 0.75 | locus YOL147C, strain pex11, stronger effect = lower value 0.924 | locus YOR001W, strain rrp6, stronger effect = lower value 0.89 | locus YOR083W, strain WHI5, stronger effect = lower value 0.852 | locus YOR106W, strain vam3, stronger effect = lower value 0.824 | locus YOR184W, strain ser1, stronger effect = lower value 0.855 | locus YOR270C, strain vph1, stronger effect = lower value 0.73 | locus YOR290C, strain snf2, stronger effect = lower value 0.858 | locus YPL051W, strain arl3, stronger effect = lower value 0.892 | locus YPL078C, strain atp4, stronger effect = lower value 0.842 | locus YPL106C, strain sse1, stronger effect = lower value 0.826 | strain wtn01, stronger effect = lower value 0.894
inactive: locus YAL013W, strain DEP1, stronger effect = lower value 0.918 | locus YAL021C, strain ccr4, stronger effect = lower value 0.943 | locus YAL026C, strain drs2, stronger effect = lower value 0.914 | locus YAL030W, strain snc1, stronger effect = lower value 0.971 | locus YBL061C, strain skt5, stronger effect = lower value 0.956 | locus YBR021W, strain FUR4, stronger effect = lower value 0.993 | locus YBR023C, strain chs3, stronger effect = lower value 0.926 | locus YBR171W, strain sec66, stronger effect = lower value 0.942 | locus YBR229C, strain ROT2, stronger effect = lower value 1 | locus YBR231C, strain swc5, stronger effect = lower value 0.969 | locus YBR279W, strain paf1, stronger effect = lower value 0.949 | locus YCL011C, strain gbp2, stronger effect = lower value 0.913 | locus YCL029C, strain bik1, stronger effect = lower value 0.953 | locus YCR088W, strain abp1, stronger effect = lower value 0.991 | locus YDL005C, strain med2, stronger effect = lower value 0.972 | locus YDL035C, strain GPR1, stronger effect = lower value 0.929 | locus YDL040C, strain nat1, stronger effect = lower value 0.982 | locus YDL074C, strain BRE1, stronger effect = lower value 0.867 | locus YDL101C, strain DUN1, stronger effect = lower value 0.934 | locus YDL185W, strain tfp1, stronger effect = lower value 0.99 | locus YDR001C, strain nth1, stronger effect = lower value 0.966 | locus YDR069C, strain doa4, stronger effect = lower value 0.942 | locus YDR137W, strain rgp1, stronger effect = lower value 0.93 | locus YDR159W, strain sac3, stronger effect = lower value 0.931 | locus YDR162C, strain NBP2, stronger effect = lower value 0.926 | locus YDR297W, strain sur2, stronger effect = lower value 0.97 | locus YDR318W, strain mcm21, stronger effect = lower value 0.928 | locus YDR334W, strain swr1, stronger effect = lower value 0.945 | locus YDR335W, strain msn5, stronger effect = lower value 0.938 | locus YDR388W, stronger effect = lower value 0.993 | locus YDR392W, strain spt3, stronger effect = lower value 0.767 | locus YEL003W, strain gim4, stronger effect = lower value 0.941 | locus YEL037C, strain rad23, stronger effect = lower value 0.954 | locus YEL061C, strain CIN8 (second series), stronger effect = lower value 0.976 | locus YEL061C, strain CIN8, stronger effect = lower value 0.993 | locus YER016W, strain bim1, stronger effect = lower value 0.981 | locus YER110C, stronger effect = lower value 0.937 | locus YER111C, strain swi4, stronger effect = lower value 0.981 | locus YER155C, strain BEM2, stronger effect = lower value 1.02 | locus YER167W, strain BCK2, stronger effect = lower value 0.941 | locus YFR010W, strain ubp6, stronger effect = lower value 0.919 | locus YGL078C, strain dbp3, stronger effect = lower value 0.944 | locus YGL167C, strain pmr1, stronger effect = lower value 0.949 | locus YGL173C, strain kem1, stronger effect = lower value 0.941 | locus YGL227W, strain vid30, stronger effect = lower value 0.989 | locus YGL248W, strain PDE1, stronger effect = lower value 0.929 | locus YGL253W, strain hxk2, stronger effect = lower value 0.946 | locus YHR013C, strain ard1, stronger effect = lower value 0.967 | locus YHR027C, strain rpn1, stronger effect = lower value 0.932 | locus YHR030C, strain SLT2, stronger effect = lower value 1 and 0.88 | locus YHR079C, strain IRE1 (second series), stronger effect = lower value 0.994 | locus YHR079C, strain IRE1, stronger effect = lower value 0.868 | locus YHR094C, strain hxt1, stronger effect = lower value 1.01 | locus YHR129C, strain ARP1, stronger effect = lower value 0.967 | locus YIL066C, strain RNR3, stronger effect = lower value 0.91 | locus YIL073C, strain SPO22, stronger effect = lower value 0.939 | locus YIL125W, strain kgd1, stronger effect = lower value 0.981 | locus YIR030C, strain dcg1, stronger effect = lower value 0.992 | locus YJL092W, strain hpr5, stronger effect = lower value 0.954 | locus YJL095W, strain BCK1 (second series), stronger effect = lower value 0.968 | locus YJL115W, strain asf1, stronger effect = lower value 0.947 | locus YJL129C, strain trk1, stronger effect = lower value 1.02 | locus YJL134W, strain LCB3, stronger effect = lower value 1.01 | locus YJL154C, strain vps35, stronger effect = lower value 0.979 | locus YJL168C, strain set2, stronger effect = lower value 0.991 | locus YJL187C, strain SWE1 (second series), stronger effect = lower value 0.927 | locus YJL187C, strain SWE1, stronger effect = lower value 0.968 | locus YJR066W, strain TOR1, stronger effect = lower value 0.894 | locus YKL009W, strain mrt4, stronger effect = lower value 0.881 | locus YKL068W, stronger effect = lower value 1.02 | locus YKL085W, strain MDH1 (second series), stronger effect = lower value 0.984 | locus YKL085W, strain MDH1, stronger effect = lower value 0.984 | locus YKL160W, strain elf1, stronger effect = lower value 0.917 | locus YKR026C, strain gcn3, stronger effect = lower value 0.982 | locus YKR091W, strain srl3, stronger effect = lower value 0.969 | locus YLL026W, stronger effect = lower value 0.974 | locus YLL041C, strain sdh2, stronger effect = lower value 0.963 | locus YLR027C, strain aat2, stronger effect = lower value 0.946 | locus YLR039C, strain RIC1, stronger effect = lower value 0.925 | locus YLR058C, strain SHM2, stronger effect = lower value 0.957 | locus YLR102C, strain apc9, stronger effect = lower value 1 | locus YLR113W, strain HOG1, stronger effect = lower value 0.872 | locus YLR221C, strain rsa3, stronger effect = lower value 0.927 | locus YLR258W, strain gsy2, stronger effect = lower value 0.938 | locus YLR262C, strain YPT6 (second series), stronger effect = lower value 0.884 | locus YLR262C, strain YPT6, stronger effect = lower value 1.04 | locus YLR268W, strain sec22, stronger effect = lower value 0.896 | locus YLR342W, strain FKS1, stronger effect = lower value 0.974 | locus YLR357W, strain rsc2, stronger effect = lower value 1.04 | locus YLR370C, strain arc18, stronger effect = lower value 0.967 | locus YLR384C, strain iki3, stronger effect = lower value 0.981 | locus YML016C, strain PPZ1, stronger effect = lower value 0.975 | locus YML120C, strain ndi1, stronger effect = lower value 0.915 | locus YML124C, strain tub3, stronger effect = lower value 0.978 | locus YMR078C, strain ctf18, stronger effect = lower value 0.974 | locus YMR125W, strain sto1, stronger effect = lower value 0.983 | locus YMR129W, stronger effect = lower value 0.975 | locus YMR205C, strain PFK2, stronger effect = lower value 0.938 | locus YMR223W, strain ubp8, stronger effect = lower value 0.912 | locus YMR231W, strain pep5, stronger effect = lower value 0.994 | locus YMR263W, strain SAP30, stronger effect = lower value 0.952 | locus YMR307W, strain GAS1, stronger effect = lower value 1.15 | locus YNL067W, strain RPL9B, stronger effect = lower value 0.951 | locus YNL128W, strain TEP1, stronger effect = lower value 0.952 | locus YNL153C, strain GIM3, stronger effect = lower value 0.889 | locus YNL183C, strain NPR1, stronger effect = lower value 0.865 | locus YNL209W, strain ssb2, stronger effect = lower value 0.952 | locus YNL233W, strain BNI4, stronger effect = lower value 0.888 | locus YNL250W, strain rad50, stronger effect = lower value 0.963 | locus YNL271C, strain bni1, stronger effect = lower value 0.985 | locus YNL298W, strain CLA4, stronger effect = lower value 0.909 | locus YNL307C, strain MCK1, stronger effect = lower value 0.908 | locus YNL322C, strain KRE1 (second series), stronger effect = lower value 0.982 | locus YNR049C, strain mso1, stronger effect = lower value 0.983 | locus YNR052C, strain pop2, stronger effect = lower value 0.955 | locus YOL012C, strain htz1 1.22 | locus YOR061W, strain CKA2, stronger effect = lower value 0.962 | locus YOR069W, strain VPS5, stronger effect = lower value 0.985 | locus YOR070C, strain gyp1, stronger effect = lower value 0.965 | locus YOR080W, strain dia2, stronger effect = lower value 0.962 | locus YOR136W, strain idh2, stronger effect = lower value 0.978 | locus YOR144C, strain elg1, stronger effect = lower value 0.97 | locus YOR231W, strain MKK1, stronger effect = lower value 0.861 | locus YOR265W, strain rbl2, stronger effect = lower value 0.98 | locus YOR316C, strain cot1, stronger effect = lower value 1.02 | locus YPL240C, strain hsp82, stronger effect = lower value 0.973 | locus YPL256C, strain CLN2, stronger effect = lower value 0.981 | locus YPR119W, strain clb2, stronger effect = lower value 1 | locus YPR141C, strain kar3, stronger effect = lower value 1.04 | locus YPR163C, strain tif3, stronger effect = lower value 0.925 | locus YPR167C, strain met16, stronger effect = lower value 0.953
0.873 (inactive) and 0.874 (active): locus YJL095W, strain BCK1, stronger effect = lower value
